Nrf2 activator: qHTS of Nrf2 Activators; 410,000 compounds, 0.31% hits; AREc32 ARE-luciferase reporter (MCF7-derived line), luminescence, 24 h; AID 624171, 2012; Potency, µM (top dose mostly 46.1 µM), inactives show at the top dose activation, actives largely listed as activators; note: potency is the fitted concentration of half-maximal effect; % of control where 0% means no effect; nearly all actives have a fitted effect of over 65% in size
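Luciferase luminescence (Steady-Glo, 30 min at room temperature) served as the read-out of ARE activation in AREc32 cells treated with compounds for 24 hr at 37 deg C.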
Nrf2 block: Nrf2 qHTS screen for inhibitors | A549 ARE-Fluc reporter, luciferase luminescence, 18-24 h | 360,000 compounds, 2.1% hits | Potency, µM (highest dose often 46 µM), without a hit: at the highest dose activity change, negative = inhibition, hits mostly inhibitors; note: potency is the fitted concentration of half-maximal effect; % is set by controls: 0 for no effect and ±100 for the full control effect; nearly all actives have a fitted effect of over 60% in size
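In this cell-based qHTS, ARE-driven firefly luciferase in A549 cells reports Nrf2 activity; the luminescent signal after BugLite lysis is the measured value, with a prior CellTiter-Fluor read for cell health.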
PI4K2A inh: qHTS for small molecular inhibitors of PI4K2A | purified PI4K2A, ADP-Glo luminescence, 1 h; active compounds read low | AID 1346378, 2018 | Phosphatidylinositol 4-kinase type 2-alpha (Homo sapiens), Q9BTU6 | 420,000 compounds, 0.13% hits | activity change, negative = inhibition, % at 76.9 µM; in the data active = activity change below about -50%; inconclusive = mostly about -30% to -49%;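 note: -100% = wells without enzyme as full effect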
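Compounds are screened against recombinant PI4K2A using PI as substrate and ATP, the latter dispensed at 300 microM. Reactions run one hour at ambient temperature before ADP-Glo detection; full inhibition defined by wells lacking enzyme.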
GALK inh: qHTS Assay for Inhibitors of Human Galactokinase (GALK); Purified GALK, Kinase-Glo residual ATP luminescence; Potency, µM (highest dose often 57.5 µM), inactives show at the top dose activity change, negative = inhibition, actives largely listed as inhibitors; 270,000 compounds, 0.007% hits; note: potency is the fitted concentration of half-maximal effect; % is set by controls: 0 for no effect and ±100 for the full control effect
Target sequence (P51570 whole entry, looked up): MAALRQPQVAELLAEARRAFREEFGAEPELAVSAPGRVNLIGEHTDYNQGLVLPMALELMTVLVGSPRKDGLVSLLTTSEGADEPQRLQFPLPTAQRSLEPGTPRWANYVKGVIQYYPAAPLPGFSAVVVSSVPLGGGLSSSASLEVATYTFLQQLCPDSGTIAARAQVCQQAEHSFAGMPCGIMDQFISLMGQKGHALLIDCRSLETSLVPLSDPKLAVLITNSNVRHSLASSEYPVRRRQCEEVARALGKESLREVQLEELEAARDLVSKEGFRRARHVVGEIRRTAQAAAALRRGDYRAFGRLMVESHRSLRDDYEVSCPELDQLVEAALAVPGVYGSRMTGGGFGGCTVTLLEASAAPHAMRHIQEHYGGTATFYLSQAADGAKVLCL
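GALK at 5 nM final was combined with compound, 35 uM ATP and 100 uM galactose in HEPES pH8.0 with MgCl2 and DTT. The reaction ran one hour at room temperature before luminescent ATP detection.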
miR-21 act: qHTS Assay for Modulators of miRNAs and/orActivators of miR-21; HeLa miR-21 FLuc reporter, luciferase, 48 h; Potency, µM (series often up to 38.3 µM), for the others: at the top dose activity change, positive = activation, most hits filed as activators; 340,000 tested, under 10 active; AID 2288, 2010;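 note: % of control where 0% means no effect; miR-21 action dims this reporter so a rising signal means less miR-21 action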
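Luminescence from a firefly luciferase reporter carrying a miR-21 binding site downstream, stably expressed under a CMV promoter in HeLa cells that make miR-21 endogenously, reports miRNA modulation after 48 h compound exposure up to approximately 40uM final.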
A549 tox: Nrf2 qHTS screen for inhibitors: counterscreen for cytotoxicity. A549 ARE-Fluc cells, CellTiter-Fluor viability, 18-24 h. Potency, µM (doses to about 46 µM), inactives show at the highest dose activity change, negative = cytotoxicity, hits mostly inhibitors. 390,000 compounds, 0.16% hits; note: potency is the fitted concentration of half-maximal effect; % is set by controls: 0 for no effect and ±100 for the full control effect
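A549 ARE-Fluc cells in 5% FBS OPTI-MEM, 5000 cells/well, rested 2 h then exposed to compounds in concentration-response for 18-24 h at 37 °C. Viability by CellTiter-Fluor fluorescence (Ex 405/Em 525) after 30 min; luciferase luminescence (BugLite, 15 min, RT) read afterwards.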
Active calls of the source: *; i = inactive; ? = inconclusive; · = not tested or not shown. Hits are enriched below; roughly 2.2% of the tested compounds scored in any of these assays. Unless noted, calls come from the whole dose curve; as a rule, active = well fitted curve in the direction sought with a large enough effect; inconclusive = small, poorly fitted or top-dose-only effect, or another doubt; inactive = no such curve, though single readings can be large; an effect the other way counts as inactive or inconclusive.

SMILES | Nrf2 activator | Nrf2 block | PI4K2A inh | GALK inh | miR-21 act | A549 tox
COc1ccc(NC(=O)c2cc(C)no2)cc1Cl | 4% | 0% | 1 | 6% | -16% | -1%
Cc1ccc(-c2nn3c(C)nnc3s2)cc1NC(=O)c1ccc(Br)o1 | 5% | ? | -5 | 1% | -4% | -14%
COc1ccc(NC(=O)C2CCN(S(=O)(=O)c3ccc(N4CCCC4=O)cc3)CC2)c(OC)c1 | 0% | 4% | 0 | -2% | -2% | 8%
CCn1cc(CCC(=O)NCc2ccc(C)cc2)c2ccccc21 | 0% | 2% | -1 | · | 0% | -1%
O=C(CN1CCOCC1)Nc1nc(-c2ccccc2)cs1 | 4% | 16% | -1 | -2% | -3% | 1%
CC(C)(C)c1ccc(-c2nnc(SCC(=O)Nc3ccc4cn[nH]c4c3)n2-c2ccc(Cl)cc2)cc1 | · | · | -3 | · | · | ·
COc1cc(NC(=O)CN2c3cccc4cccc(c34)S2(=O)=O)cc(OC)c1OC | 3% | 23µM* | -1 | 1% | 21% | -12%
COc1ccc2c(c1)CN1CN(Cc3ccccc3)S(=O)(=O)CC21 (stereo not drawn) | · | · | -4 | · | · | ·
Cc1ccc(Cn2ncc3c(N4CCN(Cc5ccc(Cl)cc5)CC4)ncnc32)cc1 | 1% | 8.2µM* | -4 | 0% | 7% | -14%
N#C/C(=C/c1ccc(N2CCCCC2)o1)c1cccc(F)c1 | 14µM* | ? | -3 | 2% | -23% | -17%
N[C@H](C(=O)O)c1ccc(O)cc1 | · | · | i | · | · | ·
CCc1ccc(S(=O)(=O)c2nnn(-c3ccc(F)cc3)c2N)cc1 | -1% | 13µM* | -6 | · | 13% | -4%
Cc1ccc(S(=O)(=O)N2CCN(C(=O)c3ccc(COc4ccccc4)o3)CC2)cc1 | 0% | 23µM* | -1 | · | · | -4%
CN(C)c1cc(NC(=O)CNC(C)(C)C)c(O)c2c1C[C@@H]1C[C@H]3[C@H](N(C)C)C(=O)C(C(N)=O)=C(O)[C@@]3(O)C(=O)C1=C2O | · | · | -8 | · | · | ·
CN1CCc2ccc3c4c2[C@]1(C)Cc1cccc(c1-4)OCO3 | · | -1% | · | · | · | -13%
CC(C)c1cc2c(s1)c1cnn(Cc3ccccc3F)c(=O)c1n2C | · | ? | · | · | · | -3%
CCOC(=O)[C@]12CCCCC/C=C\1N(Cc1ccc(OC)cc1)C(=O)[C@H]2CC(=O)NCCCOC | · | · | 2 | · | · | ·
Oc1ccc(Oc2ccccc2F)c2cccnc12 | · | 10% | -9 | · | · | -2%
O=C(CSc1nnc(-c2cccnc2)n1-c1ccccc1)c1ccccc1Cl | · | · | -1 | · | · | ·
COc1ccc(-c2nc(NC(=O)C3CC(=O)N(c4ccc5c(c4)OCCO5)C3)sc2C)cc1 (stereo not drawn) | 0% | 15µM* | -7 | 1% | 28% | ?
COC(=O)c1ccc(NC(=O)CCc2c(C)nc3c(c(C)nn3C(C)(C)C)c2C)cc1 | -4% | ? | -9 | · | -2% | -13%
Clc1cccc(-c2ccc3ncnc(NCc4cccs4)c3c2)c1 | 4% | ? | -2 | · | · | -2%
COc1ccc(CN(C)C(=O)c2cccc(S(=O)(=O)N3CCCc4ccccc43)c2)c(OC)c1OC | -1% | 23µM* | 0 | · | · | ?
COc1ccc(S(=O)(=O)N2CCN(C(=O)c3cc(-c4ccc(Br)cc4)n[nH]3)CC2)cc1OC | 3% | 21µM* | 4 | -3% | ? | -13%
Clc1ccccc1NN=Cc1ccccn1 | 7.1µM* | · | -5 | · | · | ·
SMILES | Nrf2 activator | Nrf2 block | PI4K2A inh | GALK inh | miR-21 act | A549 tox
COc1ccc(C2c3c(n(CCc4ccccc4)cnc3=N)Oc3ccc4ccccc4c32)cc1OC (stereo not drawn) | · | 2% | · | · | · | 0%
Cc1ccc(C(=O)Nc2ccc(N3CCN(C(=O)c4cccs4)CC3)cc2)c(Cl)c1 | 0% | 23µM* | 2 | 0% | ? | -12%
Cc1cccc(OCC(=O)Nc2ccc(N3CCN(C(=O)c4ccco4)CC3)cc2)c1C | 0% | -1% | 0 | -2% | 6% | 3%
CC(=O)Nc1nc(-c2ccccc2)nc(-c2ccccc2OC(C)=O)n1 | 23% | 13µM* | -1 | 1% | 15% | -25%
Cc1nc(NC(C)c2ccccc2)c2oc3ccccc3c2n1 (stereo not drawn) | 4% | 13µM* | 4 | -1% | 19% | -14%
CCOc1ccc(NC(=NCc2ccc3c(c2)OCO3)SC2CC(=O)N(c3ccc(OCC)cc3)C2=O)cc1 (stereo not drawn) | 0% | 15µM* | 3 | 0% | -22% | -27%
Cc1cc(C)cc(NC(=O)CSc2ccc(-c3cccs3)nn2)c1 | 0% | 10µM* | 2 | 1% | 28% | -2%
Cn1c(=O)c2c(nc(Sc3ncccn3)n2Cc2ccc(Cl)cc2)n(C)c1=O | 1% | 15µM* | 1 | 2% | 9% | 5%
CC(=O)N[C@@H](CO)C(=O)N[C@@H](CC(=O)O)C(=O)N[C@@H](CCCCN)C(=O)N1CCC[C@H]1C(=O)O | · | · | 4 | · | · | ·
CCOC(=O)c1c(C)oc2c1c(C=NCCO)c(O)c1ccccc12 | 1% | 15µM* | -6 | -4% | 27% | 23µM*
O=C(COC(=O)c1cccs1)Nc1ccccc1[N+](=O)[O-] | 11µM* | 4% | -5 | 13% | 0% | 6%
CCOc1ccc(Nc2nc(N)c3ccccc3n2)cc1 | -2% | ? | -80* | 2% | ? | -4%
Nc1c(S(=O)(=O)c2cccs2)c2nc3ccccc3nc2n1/N=C/c1cccc(O)c1 | -1% | 26µM* | -6 | 4% | ? | ?
O=C(NC1CCCC1)c1ccc(CSc2nc3ccncc3n2Cc2cccc(F)c2)cc1 | 10% | ? | -3 | · | 3% | -3%
CC12CCC(=O)C=C1CCC1C2CCC2(C)C1CC[C@]2(O)C(=O)CO (stereo partly drawn) | 0% | ? | 5 | -8% | -14% | -18%
COc1ccc(N2CC(C(=O)Nc3ccc(S(=O)(=O)N4CCCC4)cc3)CC2=O)cc1 (stereo not drawn) | 2% | -22% | -14 | 0% | -2% | 2%
O=C(Cn1ncc2c3ccccc3n(Cc3ccccc3)c2c1=O)N1CCN(c2ncccn2)CC1 | 0% | 16µM* | 6 | -1% | 10% | -4%
O=C(Nc1cccc(-c2nnc(-c3ccco3)o2)c1)c1ccccc1 | 2% | ? | 5 | -2% | 12% | 2%
COc1ccc(C=NNC(=S)NN=Cc2ccc(OC)c(OC)c2)cc1OC | 12% | 15µM* | -6 | · | · | 4%
